# Source: PubChem BioAssay AID588852 (The Scripps Research Institute Molecular Screening Center, 2011)
# Among all 360,000 compounds or so, about 4,600 (1.3%) were called active.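 Rule for the calls: active = percent inhibition above its own plate's cutoff, namely the mean of that plate's compound wells plus 3 SD; inactive = the rest.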 Shown is part of a subset that was picked to be rich in actives.
# Target: Muscarinic acetylcholine receptor M1 (Homo sapiens) (UniProt P11229)
# Assay: CHRM1 blockers of acetylcholine calcium response – CHO-K1 cells, Fluo-8 calcium fluorescence, 1536-well, primary screen (AID 588852);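 note: peak over basal fluorescence ratio during 140 s after agonist addition; 0% = ACh EC80 plus DMSO and 100% = DMSO alone without agonist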
# Conditions: CHO-K1 hM1, Fluo-8 calcium fluorescence, ACh EC80 antagonist; at 3 µM; stronger effect = higher value
# Muscarinic acetylcholine receptor M1 (Homo sapiens), sequence (P11229 whole entry, looked up): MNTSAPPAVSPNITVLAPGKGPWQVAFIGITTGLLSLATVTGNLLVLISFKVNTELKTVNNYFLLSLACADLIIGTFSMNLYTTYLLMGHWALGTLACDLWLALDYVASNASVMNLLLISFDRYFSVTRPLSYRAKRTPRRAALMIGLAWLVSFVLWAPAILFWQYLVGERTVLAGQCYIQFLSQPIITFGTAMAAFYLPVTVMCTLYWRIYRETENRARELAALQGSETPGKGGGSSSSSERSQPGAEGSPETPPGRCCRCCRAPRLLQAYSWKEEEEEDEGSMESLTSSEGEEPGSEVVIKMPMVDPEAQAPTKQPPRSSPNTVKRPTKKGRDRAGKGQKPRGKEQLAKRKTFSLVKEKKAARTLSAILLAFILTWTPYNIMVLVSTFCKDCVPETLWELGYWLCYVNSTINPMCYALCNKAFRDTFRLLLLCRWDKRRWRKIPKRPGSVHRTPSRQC
row,Compound,inhibition
1,Cc1ccn2c(=O)c(C(=O)NCCC3=CCCCC3)c(O)nc2c1,-8.96% (inactive)
2,CC(=O)c1cccc(OCc2cc(C(=O)NC(C)Cc3cccnc3)no2)c1 (stereo not given),18.6% (inactive)
3,O=S(=O)(Nc1ccc(Oc2ncccn2)c(Cl)c1)c1ccc(F)cc1,-16.8% (inactive)
4,O=C(NCCN1CCOCC1)c1ccc2c(c1)N(Cc1cccc(Cl)c1)C(=O)c1ccccc1S2(=O)=O,-3.27% (inactive)
5,CN(CCO)C(=O)c1nc[nH]c1C(=O)N(C)Cc1ccccc1,-4.9% (inactive)
6,COc1ccc(-c2cc(C(=O)n3cnc4ccccc43)c3ccccc3n2)cc1,-11.1% (inactive)
7,N#C/C(=C\c1ccc(N2CCOCC2)o1)C(=O)N1CCOCC1,-4.72% (inactive)
8,CCN(Cc1ccncc1)C(=O)c1cccc(S(=O)(=O)N2CCOCC2)c1,-4% (inactive)
9,CCN(CC)S(=O)(=O)c1ccc(OC(C)C)c(N)c1,-11.4% (inactive)
10,CN(C)Cc1ccc(F)cc1Sc1cc(Cl)ccc1Cl,91.5% (active)
11,COc1ccc(S(=O)(=O)NCCCCOc2ccc(Cl)cc2)cc1,32.6% (active)
12,CN(Cc1ccccc1F)C(=O)C(Cc1ccccc1)NC(=O)c1ccccc1 (stereo not given),33.5% (active)
13,CSCCNCc1cn(-c2ccc(F)cc2F)nc1-c1ccccc1C,-13.6% (inactive)
14,CCn1ccnc1CNC(=O)CC1C(=O)NCCN1CCCc1ccccc1 (stereo not given),-10.2% (inactive)
15,O=C(NCc1cccnc1)c1nc(-c2cccs2)no1,-2.8% (inactive)
16,COc1ccc(C(=O)OCC(=O)NCCCc2ccccc2)cc1OC,-14.8% (inactive)
17,COc1ccccc1NC(=S)N1CCC(NC(=O)C23CC4CC(CC(C4)C2)C3)CC1,-7.97% (inactive)
18,CC(=O)c1ccc(N2CCN(C(=O)c3ccc4nc[nH]c4c3)CC2)cc1,-1.75% (inactive)
19,Cc1cc(C)cc(NC(=O)C(OC(=O)c2ccc(O)cc2)c2ccccc2)c1 (stereo not given),29.5% (active)
20,Cn1cnnc1Sc1ccc(CN2CCN(C3CCCC3)C(CCO)C2)o1 (stereo not given),25.2% (active)
21,Cc1onc(-c2ccccc2)c1-c1nnc(COC(=O)c2ccc(N(C)C)cc2)o1,99.9% (active)
22,NC(c1csc(NC(=O)Nc2cccc(C(F)(F)F)c2)n1)C1CCCCC1 (stereo not given),2.03% (inactive)
23,FC(F)(F)c1ccccc1Cc1c(-c2ccccc2)nc2c3ccccc3ccn12,-26% (inactive)

row,Compound,inhibition
1,CCCCNC(=O)CSc1nc2ccc(NC(=O)CSc3nnc(N)s3)cc2s1,-9.73% (inactive)
2,FC(F)(F)Oc1ccc(-c2cn3cccnc3n2)cc1,12.5% (inactive)
3,O=C(Nc1cccc2c1N(C(=O)c1ccco1)CCC2)c1ccco1,-11.2% (inactive)
4,COc1cc(C(=S)NC2CCCCC2)ccc1O,99.6% (active)
5,CCN(CC)CCN(C(=O)c1ccc2c(c1)CCCC2)c1nc2c(OC)cccc2s1,14.3% (inactive)
6,COc1cc(OC)cc(C(=O)NC(=S)N2CCN(c3ccc(C(F)(F)F)cc3[N+](=O)[O-])CC2)c1,-3.37% (inactive)
7,COc1ccccc1N1CCN(CCCCOc2ccc(F)cc2)CC1,30.4% (active)
8,CCNS(=O)(=O)c1ccc(CCC(=O)N2CCN(c3cc(Cl)ccc3C)CC2)cc1,13.9% (inactive)
9,Cc1ccccc1NC(=O)Cc1nc(COC(=O)CNC(=O)c2ccc(Cl)cc2Cl)cs1,-13% (inactive)
10,COc1cc(S(=O)(=O)N(Cc2cccs2)C2CC2)ccc1-n1cnnn1,-5.47% (inactive)
11,CCS(=O)(=O)Nc1ccc(C2=NN(S(=O)(=O)c3ccc(F)cc3)C(c3ccco3)C2)cc1 (stereo not given),-7.75% (inactive)
12,COc1ccccc1N1CCN(CC(=O)Nc2ccnn2C2CCCC2)CC1,-12.8% (inactive)
13,Cc1ccc2cc(CCNC(=O)c3ccc4c(c3)OCO4)c(=O)[nH]c2c1,-6.75% (inactive)
14,CC(C)OCC(O)CN1CCN(C(c2ccccc2)c2ccccc2)CC1 (stereo not given),24.4% (inactive)
15,CN1CCN(NC(=O)c2ccc(S(=O)(=O)N3CCCCCC3)cc2)CC1,-2.56% (inactive)
16,COc1ccc(CNC(=O)COC(=O)c2ccc(C)c(S(=O)(=O)N3CCOCC3)c2)cc1OC,-2.56% (inactive)
17,CC(=O)NC(CC(=O)Nc1cccc(S(=O)(=O)N2CCCC2)c1)c1ccccc1 (stereo not given),3.34% (inactive)
18,COc1ccccc1CNC(=O)Cn1c(=O)oc2cc(Cl)ccc21,-12.3% (inactive)
19,CCN(CC)CCNC(=O)c1ccc(NC(=O)c2c(F)cccc2Cl)cc1,-0.98% (inactive)
20,NC(c1ccccc1)c1csc(NC(=O)Nc2cccc(C(F)(F)F)c2)n1 (stereo not given),6.11% (inactive)
21,COCCCNC(=O)CN1C(=O)CSc2ccc(S(=O)(=O)N3CCOCC3)cc21,-6.65% (inactive)
22,COc1cccc(CNc2nc(NCc3cccs3)nc3ccsc23)c1,51.9% (active)
